According to PubChem BioAssay (Tox21):
Where “and” joins values, the source holds several entries; their conditions need not be identical. Equal values may be shown once. Results filed as inconclusive are left out. Calls of active or inactive are those of the source. Unless noted, calls follow the shape of the dose curve; as a rule, active = well fitted curve in the direction sought with a large enough effect in the repeat runs; inconclusive = weak or mixed curves; inactive = no such curve, though single readings can be large; an effect the other way counts as inactive or inconclusive.

What was measured:
[1] = qHTS assay to identify small molecule antagonists of the androgen receptor (AR) signaling pathway using the MDA cell line in the presence of 0.5 nM R1881 - cell viability counter screen (AID 1259242); also: nearly all actives have a fitted effect of over 45% in size
How it was run: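 Viability of MDA-kb2 cells was multiplexed with the luciferase AR readout; after 16 hr with compounds and R1881 at 0.5 nM final, CellTiter-Fluor fluorescence was recorded.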

[2] = target: Androgen receptor (Homo sapiens) (UniProt P10275); assay: qHTS assay to identify small molecule antagonists of the androgen receptor (AR) signaling pathway using the MDA cell line in the presence of 0.5 nM R1881 (AID 1259243); also: nearly all actives have a fitted effect of over 50% in size
Chain of Androgen receptor (Homo sapiens) (P10275 whole entry, looked up): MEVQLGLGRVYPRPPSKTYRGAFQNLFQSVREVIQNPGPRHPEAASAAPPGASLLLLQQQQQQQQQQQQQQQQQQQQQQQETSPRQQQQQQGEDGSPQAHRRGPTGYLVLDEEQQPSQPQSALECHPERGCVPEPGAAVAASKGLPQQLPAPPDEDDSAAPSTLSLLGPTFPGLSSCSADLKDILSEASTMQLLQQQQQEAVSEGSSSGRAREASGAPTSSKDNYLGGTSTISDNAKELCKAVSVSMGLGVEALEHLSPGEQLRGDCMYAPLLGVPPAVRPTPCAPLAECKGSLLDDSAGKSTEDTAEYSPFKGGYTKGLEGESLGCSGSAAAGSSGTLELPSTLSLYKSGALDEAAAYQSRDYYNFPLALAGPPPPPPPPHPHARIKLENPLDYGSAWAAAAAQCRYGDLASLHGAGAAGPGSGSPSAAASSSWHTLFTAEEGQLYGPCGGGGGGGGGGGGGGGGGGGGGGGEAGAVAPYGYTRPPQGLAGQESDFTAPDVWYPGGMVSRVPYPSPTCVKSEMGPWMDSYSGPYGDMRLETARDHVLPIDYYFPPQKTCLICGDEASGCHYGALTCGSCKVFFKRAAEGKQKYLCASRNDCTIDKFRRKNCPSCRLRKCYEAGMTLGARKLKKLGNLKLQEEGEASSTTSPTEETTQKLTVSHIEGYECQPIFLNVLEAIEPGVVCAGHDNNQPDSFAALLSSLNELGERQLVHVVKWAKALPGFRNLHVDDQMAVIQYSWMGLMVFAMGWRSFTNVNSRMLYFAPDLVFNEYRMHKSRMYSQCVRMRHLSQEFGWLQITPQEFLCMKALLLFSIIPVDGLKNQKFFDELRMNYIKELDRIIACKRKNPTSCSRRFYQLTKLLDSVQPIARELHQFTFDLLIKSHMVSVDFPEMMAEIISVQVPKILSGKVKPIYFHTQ
How it was run: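 Reporter cells cultured without CO2 receive test chemicals, then 0.5 nM R1881 final; after 16 hr at 37C, ONE-Glo is added and light output recorded.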

[3] = target: Estrogen receptor (Homo sapiens) (UniProt P03372); assay: qHTS assay to identify small molecule antagonists of the estrogen receptor alpha (ER-alpha) signaling pathway using the BG1 cell line in the presence of 0.1 nM 17-beta-estradiol (AID 1259244); also: nearly all actives have a fitted effect of over 50% in size; also: potency is read from the fitted curve at half-maximal effect
Chain of Estrogen receptor (Homo sapiens) (P03372 whole entry, looked up): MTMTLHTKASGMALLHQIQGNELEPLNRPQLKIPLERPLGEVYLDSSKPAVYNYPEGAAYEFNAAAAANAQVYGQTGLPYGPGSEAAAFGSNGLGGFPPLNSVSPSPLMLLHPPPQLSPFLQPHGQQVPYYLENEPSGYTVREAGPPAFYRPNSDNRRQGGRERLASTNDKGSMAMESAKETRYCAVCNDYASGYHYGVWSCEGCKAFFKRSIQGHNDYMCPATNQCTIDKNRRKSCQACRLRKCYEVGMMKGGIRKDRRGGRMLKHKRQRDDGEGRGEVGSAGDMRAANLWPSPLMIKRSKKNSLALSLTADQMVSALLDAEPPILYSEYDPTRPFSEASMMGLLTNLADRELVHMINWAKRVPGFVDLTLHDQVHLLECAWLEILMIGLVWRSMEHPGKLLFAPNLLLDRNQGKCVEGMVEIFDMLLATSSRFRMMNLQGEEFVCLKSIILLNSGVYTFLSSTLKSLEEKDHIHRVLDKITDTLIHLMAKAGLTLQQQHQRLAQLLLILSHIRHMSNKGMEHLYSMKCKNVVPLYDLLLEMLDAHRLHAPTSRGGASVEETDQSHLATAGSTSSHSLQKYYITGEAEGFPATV
How it was run: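 Estradiol at 0.1 nM (final) stimulates the endogenous ER-alpha of VM7Luc4E2 cells carrying an ERE-driven luciferase; compounds are co-incubated 22 h at 37C and luciferase output quantified by luminescence.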

[4] = qHTS assay to identify small molecule phospholipidosis (PLD) inducers (AID 1259344; active = well fitted curve in the direction sought with a large enough effect; an effect the other way counts as inactive or inconclusive)
How it was run: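 Phospholipidosis is scored by imaging LipidTOX-stained pits in HepG2 cells exposed to compound for 24 h at 37 C; pit counts and integrated intensities per well and per cell serve as outputs.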

[5] = qHTS assay to identify small molecule HDAC inhibitors (AID 1259364);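 also: wild-type HCT-116 cells with endogenous class I/II HDAC activity; top concentration of the series differs between compounds; nearly all actives have a fitted effect of over 45% in size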
How it was run: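 Read-out: luminescence of HDAC-Glo I/II reagent, 30 min RT, reflecting class I/II deacetylase activity in whole HCT-116 cells pre-exposed 2 h to DMSO-dissolved compounds.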

[6] = qHTS assay to identify small molecule HDAC inhibitors - cell viability counter screen (AID 1259365); also: series mostly up to about 92 µM; nearly all actives have a fitted effect of over 50% in size
How it was run: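 HCT-116 wild-type, overnight attachment; 2hr drug exposure, 37C; CellTiter-Glo luminescent ATP readout after 30min RT.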

[7] = qHTS assay to identify small molecule agonists of the sonic hedgehog signaling (Shh) pathway - cell viability counter screen (AID 1259366); also: nearly all actives have a fitted effect of over 50% in size
How it was run: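 Compounds in DMSO were pin-transferred onto 3T3 Gli1-Luc cells that had settled 4hr; plates then stood 24hr at 37C and 5% CO2. One hour before the end, CellTiter-Fluor was added and fluorescence recorded.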

[8] = qHTS assay to identify small molecule antagonists of the sonic hedgehog signaling (Shh) pathway - cell viability counter screen (AID 1259367); also: nearly all actives have a fitted effect of over 55% in size
How it was run: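 Cells: 3T3 Gli1-Luc, 2,000/well, 4 hr pre-incubation. Compounds in DMSO, then conditioned medium. Incubation 24 hr, 37C, 5% CO2. CellTiter-Fluor at 23 hr, 1 hr, fluorescence.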

[9] = qHTS assay to identify small molecule agonists of the sonic hedgehog signaling (Shh) pathway (AID 1259368; calls by dose curve;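 also: NIH/3T3-derived 3T3Gli1-Luc cells carrying a stable Gli1-driven firefly luciferase reporter; series mostly up to about 92 µM; nearly all actives have a fitted effect of over 15% in size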)
How it was run: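 A Gli1 transcriptional response element controlled firefly luciferase in 3T3Gli1-Luc cells. Compounds and a positive control were added 4 hr after plating, and cells were incubated a further 24 hr at 37 C before luminescence detection.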

[10] = qHTS assay to identify small molecule antagonists of the sonic hedgehog signaling (Shh) pathway (AID 1259369; calls by dose curve; also: nearly all actives have a fitted effect of over 45% in size; also: potency is read from the fitted curve at half-maximal effect)
How it was run: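 For antagonist detection, the reporter line received test compounds together with conditioned medium, incubated 24hr at 37 C, 5% CO2, then luminescence was recorded following 30min room-temperature luciferase reagent incubation.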

[11] = target: Estrogen receptor beta (Homo sapiens) (UniProt Q92731); assay: qHTS assay to identify small molecule agonists of the estrogen receptor beta (ER-beta) signaling pathway (AID 1259377; active = well fitted activation curve with a large enough effect in the signal ratio in the repeat runs, not every such curve was filed as active; the % refers to the signal ratio)
Chain of Estrogen receptor beta (Homo sapiens) (Q92731 whole entry, looked up): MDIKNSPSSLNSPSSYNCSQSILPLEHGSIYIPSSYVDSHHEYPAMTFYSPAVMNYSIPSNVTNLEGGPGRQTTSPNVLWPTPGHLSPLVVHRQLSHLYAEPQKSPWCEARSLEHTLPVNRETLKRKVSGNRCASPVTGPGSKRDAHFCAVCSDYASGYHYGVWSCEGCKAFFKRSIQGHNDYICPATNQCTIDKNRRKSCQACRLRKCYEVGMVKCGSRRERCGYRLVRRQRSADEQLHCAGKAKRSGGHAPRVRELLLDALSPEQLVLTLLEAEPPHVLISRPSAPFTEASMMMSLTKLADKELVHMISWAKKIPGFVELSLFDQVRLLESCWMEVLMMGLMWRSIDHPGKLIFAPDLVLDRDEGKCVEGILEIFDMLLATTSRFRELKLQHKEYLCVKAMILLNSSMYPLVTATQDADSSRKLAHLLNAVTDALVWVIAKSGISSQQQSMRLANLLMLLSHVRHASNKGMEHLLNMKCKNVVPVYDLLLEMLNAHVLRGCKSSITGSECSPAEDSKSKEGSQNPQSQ
How it was run: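 qHTS in ER-beta-UAS-bla HEK293T cells: 6 hr settling, then 16 hr compound at 37C, then LiveBLAzer substrate 2 h at RT before fluorescence reading.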

[12] = target: Estrogen receptor beta (Homo sapiens) (UniProt Q92731); assay: qHTS assay to identify small molecule antagonists of the estrogen receptor beta (ER-beta) signaling pathway (AID 1259378; active = well fitted inhibition curve with a large enough effect in the signal ratio in the repeat runs, not every such curve was filed as active; the % refers to the signal ratio)
How it was run: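 Antagonist mode: compounds added to beta-lactamase reporter HEK293T ER-beta-UAS cells stimulated with E2 (1nM final), 16 hr at 37C. LiveBLAzer B/G FRET substrate, 2 hours room temperature, fluorescence read-out.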

[13] = qHTS assay to identify small molecule agonists of the androgen receptor (AR) signaling pathway in the presence of an antagonist - cell viability counter screen (AID 1259379); also: nearly all actives have a fitted effect of over 25% in size; also: potency is read from the fitted curve at half-maximal effect
How it was run: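 Seed MDA-kb2 at 3,000 cells/well; incubate 5 hr, 37C, 0% CO2. Add nilutamide to 3.0uM final, then pin compounds at 15 concentrations. Incubate 16 hr. Add CellTiter-Fluor at 15 hr, read fluorescence after 1 hr.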

[14] = qHTS assay to identify small molecule agonists of the estrogen receptor beta (ER-beta) signaling pathway - cell viability counter screen (AID 1259380); also: nearly all actives have a fitted effect of over 30% in size
How it was run: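 CellTiter-Glo read, 30 min RT, same wells as bla assay; cells ER-beta-UAS-bla HEK293T; 16 hr compound, 37C; medium 2% charcoal-stripped FBS.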

[15] = target: Androgen receptor (Homo sapiens) (UniProt P10275); assay: qHTS assay to identify small molecule agonists of the androgen receptor (AR) signaling pathway in the presence of an antagonist (AID 1259381; calls by dose curve; also: nearly all actives have a fitted effect of over 15% in size)
How it was run: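 Test compounds at 15 concentrations were incubated for 16hr with MDA-kb2 reporter cells in presence of 3.0uM nilutamide (final). Signal: ONE-Glo luciferase luminescence.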

[16] = qHTS assay to identify small molecule antagonists of the estrogen receptor beta (ER-beta) signaling pathway - cell viability counter screen (AID 1259382);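 also: HEK293T cells carrying ER-beta-UAS-bla reporter stimulated with estradiol; series mostly up to about 92 µM; nearly all actives have a fitted effect of over 55% in size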
How it was run: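 In this multiplexed counter screen, cells were seeded at 2,000 per well in medium with 2% charcoal-stripped FBS and incubated 6 hr before compound and 1nM final E2 were added. Sixteen hours later, ATP-based luminescence reported viability.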

[17] = target: Estrogen receptor (Homo sapiens) (UniProt P03372); assay: qHTS assay to identify small molecule agonists of the estrogen receptor alpha (ER-alpha) signaling pathway in the presence of an antagonist (AID 1259383; calls by dose curve; also: top concentration of the series differs between compounds; nearly all actives have a fitted effect of over 15% in size)
How it was run: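 Stably transfected VM7Luc4E2 reporter cells, kept 5 days in charcoal-stripped serum, received ICI-182,780 at 10.0nM final before compound addition. Following 22hr incubation at 37C and 5% CO2, luciferase signal was read by luminescence.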

[18] = qHTS assay to identify small molecule agonists or antagonists of the thyroid stimulating hormone receptor (TSHR) signaling pathway - wild type cell line counter screen (AID 1259384; calls by dose curve)
How it was run: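 Counter screen in untransfected Hek293: compounds (15-point titration, triplicate) plus phosphodiesterase inhibitor Ro20-1724 added after 18 h plating; 30 min RT. Intracellular cAMP via competitive d2/cryptate immunoassay, 1 h incubation.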

[19] = target: Thyrotropin receptor (Homo sapiens) (UniProt P16473); assay: qHTS assay to identify small molecule antagonists of the thyroid stimulating hormone receptor (TSHR) signaling pathway (AID 1259385; calls by dose curve; also: nearly all actives have a fitted effect of over 20% in size)
Chain of Thyrotropin receptor (Homo sapiens) (P16473 whole entry, looked up): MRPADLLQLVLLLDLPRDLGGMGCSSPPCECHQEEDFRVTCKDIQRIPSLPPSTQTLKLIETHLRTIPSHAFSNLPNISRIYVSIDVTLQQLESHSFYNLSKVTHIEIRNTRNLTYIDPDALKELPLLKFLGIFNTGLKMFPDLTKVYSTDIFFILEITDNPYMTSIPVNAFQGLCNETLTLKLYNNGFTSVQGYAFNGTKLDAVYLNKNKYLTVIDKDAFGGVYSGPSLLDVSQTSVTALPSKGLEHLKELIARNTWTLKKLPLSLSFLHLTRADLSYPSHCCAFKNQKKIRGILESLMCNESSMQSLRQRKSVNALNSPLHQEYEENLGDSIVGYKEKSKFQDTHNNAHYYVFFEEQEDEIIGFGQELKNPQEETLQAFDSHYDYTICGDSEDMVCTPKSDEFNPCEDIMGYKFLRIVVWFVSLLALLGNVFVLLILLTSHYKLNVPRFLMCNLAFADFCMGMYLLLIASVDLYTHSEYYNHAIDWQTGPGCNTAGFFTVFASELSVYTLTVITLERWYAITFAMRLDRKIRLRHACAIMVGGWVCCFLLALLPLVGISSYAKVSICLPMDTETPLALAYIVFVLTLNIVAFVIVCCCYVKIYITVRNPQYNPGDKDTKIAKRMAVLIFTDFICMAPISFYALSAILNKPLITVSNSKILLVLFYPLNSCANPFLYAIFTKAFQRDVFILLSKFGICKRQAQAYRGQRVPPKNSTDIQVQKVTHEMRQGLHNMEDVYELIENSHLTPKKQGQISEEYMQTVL
How it was run: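 Antagonist mode: compound-treated TSHR-expressing HEK293 cells were stimulated with 1.5 ng/mL TSH (final) in presence of Ro20-1724 for 30 min at RT. HTRF cAMP detection after 1 h; each compound tested at 15 concentrations, triplicate.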

[20] = qHTS assay to identify small molecule agonists of the estrogen receptor alpha (ER-alpha) signaling pathway in the presence of an antagonist - cell viability counter screen (AID 1259386);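 also: series mostly up to about 92 µM; cells exposed to compounds for 22 h at 37 °C before the viability read; nearly all actives have a fitted effect of over 30% in size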
How it was run: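 Viability counter screen using VM7Luc4E2 (full-length ER-alpha, four ERE-luciferase). The cells were treated with compounds alongside ICI-182,780 10.0nM for 22hr, and live-cell protease fluorescence was quantified with CellTiter-Fluor.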

Measured: Potency

COc1cc(O)c(C(=O)c2ccccc2)cc1S(=O)(=O)O
inactive: all assays above

CC1(C)O[C@@H]2[C@@H](CO[C@@]3(COS(N)(=O)=O)OC(C)(C)O[C@@H]23)O1
not listed: [2] | [8] | [9] | [15] | [20]
inactive: all other assays above

OCCCc1ccccc1
not listed: [2] | [8] | [15]
inactive: all other assays above

COC1=CC(=O)C[C@@H](C)[C@]12Oc1c(Cl)c(OC)cc(OC)c1C2=O
active: [10] 4.29 µM and 13.7 µM
not listed: [2] | [8] | [15] | [16]
inactive: all other assays above

Cc1cccc2ccccc12
not listed: [2] | [4] | [9] | [11] | [12] | [15] | [20]
inactive: all other assays above

COC(=O)C1CCC(C(=O)OC)CC1 (stereo not drawn)
not listed: [2] | [4] | [15]
inactive: all other assays above

O=C(O)CN(CC(=O)O)CC(=O)O
not listed: [2] | [4] | [11] | [12] | [15]
inactive: all other assays above

C[C@]12C=CC(=O)C=C1CC[C@@H]1[C@@H]2C(=O)C[C@@]2(C)[C@H]1CC[C@]2(O)C(=O)CO
not listed: [2] | [8] | [9] | [15] | [20]
inactive: all other assays above

C=CC(=O)NC(C)(C)CS(=O)(=O)O
not listed: [2] | [4] | [9] | [15] | [16] | [20]
inactive: all other assays above

CCCCCCCCCCCCCCCCCC(=O)OCC(O)CO (stereo not drawn)
not listed: [2] | [8] | [9] | [15]
inactive: all other assays above

CN/C(=C\[N+](=O)[O-])NCCSCc1ccc(CN(C)C)o1
not listed: [2] | [8] | [15] | [16] | [20]
inactive: all other assays above

NC(=O)N1c2ccccc2C=Cc2ccccc21
not listed: [2] | [9] | [15] | [18] | [19]
inactive: all other assays above

O=C(O)CCCCC1CCSS1 (stereo not drawn)
not listed: [2] | [8] | [9] | [15] | [16] | [20]
inactive: all other assays above

COc1ccccc1NC(=O)CC(C)=O
not listed: [2] | [4] | [15]
inactive: all other assays above

N[C@@H](Cc1c[nH]c2ccc(O)cc12)C(=O)O
not listed: [2] | [8] | [9] | [11] | [12] | [15] | [20]
inactive: all other assays above

NC(N)=NC(N)=NCCc1ccccc1
active: [3] 7.65 µM and 5.45 µM and 7.5 µM | [13] 48.3 µM and 54.5 µM and 26.6 µM
not listed: [2] | [9] | [15] | [20]
inactive: all other assays above
